ATG4B inhibitor – ATG4B protease inhibitors, primary screen, biochemical, fluorescence, uHTS. inhibition, % at 8.33 µM. Cysteine protease ATG4B (Homo sapiens), Q9Y4P1. ATG4B cleavage of LC3-PLA2, NBD-HPC fluorescence, 1 h. AID 504462, 2011. hit rate 0.51% among 340,000; in the data active = inhibition above about 40%
Target sequence (Q9Y4P1 whole entry, looked up): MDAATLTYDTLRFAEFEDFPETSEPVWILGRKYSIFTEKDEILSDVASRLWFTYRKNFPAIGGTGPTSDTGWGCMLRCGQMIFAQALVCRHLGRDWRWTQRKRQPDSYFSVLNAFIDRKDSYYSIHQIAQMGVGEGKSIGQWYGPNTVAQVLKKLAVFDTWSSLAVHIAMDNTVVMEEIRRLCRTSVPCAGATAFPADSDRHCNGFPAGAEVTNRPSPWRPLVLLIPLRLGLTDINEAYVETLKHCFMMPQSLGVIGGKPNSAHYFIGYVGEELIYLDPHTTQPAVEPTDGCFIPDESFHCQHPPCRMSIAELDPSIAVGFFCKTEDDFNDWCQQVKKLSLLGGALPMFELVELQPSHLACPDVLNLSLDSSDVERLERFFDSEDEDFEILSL
Glyco luc inh – increase of ERlucT glycosylation luciferase signal, primary screen, N-linked glycosylation inhibitor project, D54 ERlucT cells, luminescence, set 2; D54 ERlucT glycosylation luciferase reporter, 24 h; percent of 100 nM tunicamycin response; hit rate 0.23% among 360,000; reporter increase, % at 12.5 µM;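 active = mean luciferase reporter signal, scaled so untreated is 0 and the glycosylation-blocking control 100, at or above a set limit in every replicate; inconclusive = mean reaches the limit but not every replicate does; inactive = mean below the limit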;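 also: luciferase carries N-glycosylation sites so blocking glycosylation raises the light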
NSD2 inh – NSD2 histone methyltransferase inhibitors, primary screen, biochemical, AlphaScreen, single concentration, set 2. Histone-lysine N-methyltransferase NSD2 (Homo sapiens), O96028. NSD2 peptide methylation, 120 min. inhibition, % at 12.5 µM. hit rate 0.54% among 310,000
Pemphigus Ab inh – inhibitors of pemphigus antibody binding to DSG3, primary screen, biochemical, bead-based, flow cytometry, scFv-GFP; DSG3-coupled beads, scFv-anti-DSG3-GFP binding; active compounds read low; binding (percent of control), % at 10 µM; hit rate 0.48% among 310,000; AID 588358, 2011;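 active = binding more than 3 SD below its plate's average and above zero; inconclusive = below that plate limit but binding exactly zero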;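 also: hits lower antibody fragment binding to DSG3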
CaV13 ICDI inh – Disruptors of the CACNA1D IQ motif to Ca2+-dependent inactivation inhibitor domain association, primary screening, Förster resonance energy transfer in intact living …; HEK cells, CFP/YFP FRET ICDI-IQ, plate reader, 10 min; percent FRET-ratio fall versus neutral wells; inhibition, % at 12.3 µM; hit rate 0.098% among 340,000; AID 743397;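 active = mean replicate inhibition of at least 30% and at least 1% of replicates passing that level; inconclusive = only one of the two criteria is met; inactive = neither criterion is met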
Vif imaging – HIV Vif self-association inhibitors, primary screen, imaging, HEK293T, single point; HEK293T cells, Vif self-association by quenched fluorescence, 24 h; inhibition, % at 7.49 µM; hit rate 0.35% among 340,000; in the data active = inhibition above about 50%, passing the limit was not always enough; inconclusive = no clear call, values can overlap the other calls; inactive = below about 31%
ATG4B confirm – ATG4B protease inhibitors, retest, confirmation, biochemical, fluorescence, single concentration; shares compounds with ATG4B inhibitor; ATG4B protease fluorescent substrate cleavage assay; inhibition, % at 8.33 µM; hit rate 92% among 320; AID 504757, 2011; in the data active = inhibition above about 39%
PLA2 counter – PLA2 enzyme inhibition, counter-screen for ATG4B inhibitor project, biochemical, single concentration, uHTS hits. shares compounds with ATG4B inhibitor. purified PLA2, NBD-C6-HPC fluorescence, 45 min. inhibition, % at 8.33 µM. hit rate 66% among 1,600
Target sequence (P04054 whole entry, looked up): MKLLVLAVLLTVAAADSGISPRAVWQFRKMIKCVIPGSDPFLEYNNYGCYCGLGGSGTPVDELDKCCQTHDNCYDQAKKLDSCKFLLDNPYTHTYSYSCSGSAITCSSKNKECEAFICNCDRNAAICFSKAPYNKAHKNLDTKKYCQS
Numbers stand for hits; . = inactive; ? = inconclusive; / = not tested or not shown. Shown are actives, neighbours in structure and some others; about 1.9% of the full set was active somewhere. Rule as the data show it, unless noted: active = inhibition above about 50%; inactive = the rest.

SMILES | ATG4B inhibitor | Glyco luc inh | NSD2 inh | Pemphigus Ab inh | CaV13 ICDI inh | Vif imaging | PLA2 counter | others
O=Cc1ccc(N2CCCCCC2)cc1 | . | . | . | . | / | . | /
Cc1noc(C)c1CSc1nc2ccccc2c(=O)n1-c1ccc(F)cc1F | 59 | . | . | . | . | . | 67
O=C(O)CN1C(=O)/C(=C\c2cc(Br)ccc2OCc2ccc(Cl)cc2)SC1=S | 52 | . | . | . | . | . | . | ATG4B confirm=53
COc1ccc(C(=O)NCc2ccc3c(c2)cc(C)n3C)cc1 | . | . | / | . | . | / | /
COc1cccc(CN2CCN(C3CCN(c4ccccc4C)CC3)CC2CCO)c1 (stereo not drawn) | . | . | . | . | . | / | /
COc1ccc(CNC(=O)C(c2ccc(C)o2)N(C(=O)c2csnn2)c2ccc(C(C)C)cc2)cc1 (stereo not drawn) | 43 | . | . | . | / | . | .
COc1cc(CNC2CCCCCCC2)cc(Br)c1OCC#N | . | . | / | . | . | . | /
O=C(NC1CCN(Cc2ccccc2)CC1)c1ccccc1OCc1ccccc1 | 56 | . | . | . | . | . | 62
CCOC(=O)CCNC(=O)c1ccccc1Br | . | . | . | . | . | . | /
COc1cc(CN2CCN(Cc3ccccc3C(F)(F)F)CC2)cc(OC)c1OC | . | . | . | . | . | . | /
O=S(=O)(Nc1c(S(=O)(=O)c2ccccc2)c2nc3ccccc3nc2n1C1CCCCC1)c1ccccc1 | 45 | . | 141 | . | . | . | 50
O=C(O)CN1C(=O)/C(=C\c2cc([N+](=O)[O-])ccc2OCc2ccccc2Cl)SC1=S | 75 | . | / | / | . | . | 60
CC(=O)c1ccc(N/N=C(/C(N)=O)C2=NC(C)(C)Cc3ccccc32)cc1 | . | . | . | . | . | . | /
CCN1CCc2nc3ccccc3c(C(=O)Nc3ccc(F)cc3)c2C1 | . | . | . | . | . | . | /
O=C(NC[C@@H]1CC[C@@H](Cc2ccc(-c3ccccc3)cc2)O1)Nc1ccc(Br)cc1 | 42 | . | / | . | . | . | 86
Cc1nn(CCC(N)=O)c2nc(-c3cccs3)cc(C(F)(F)F)c12 | 86 | . | / | . | . | . | 84
CC(C)Cn1c(=O)c2ccccc2c2ccccc2c1=O | . | . | / | . | . | . | /
COc1ccc(C2=CC3=C(Br)C(=O)C(C)(OC(=O)c4cccs4)C(=O)C3=CO2)cc1 (stereo not drawn) | 83 | . | / | . | . | . | 90
N#CC1=C2N=C(N)c3ccccc3N2C2=C(C(=O)CCC2)C1c1cccc(Cl)c1 (stereo not drawn) | . | . | / | . | . | . | /
O=C(N/N=C/c1ccc(F)cc1)c1sccc1OCc1ccc(F)cc1 | . | ? | . | . | / | / | /
Cc1ccc(C(=O)NNC(=S)Nc2cccc(Cl)c2Cl)cc1[N+](=O)[O-] | 48 | . | . | . | . | / | . | ATG4B confirm=78
Cc1cc(C(=O)N2CCN(c3ccc([N+](=O)[O-])cc3)CC2)c(C)o1 | . | . | . | ? | . | . | /
NC(=O)c1ccc(OCC(F)(F)C(F)(F)C(F)(F)C(F)(F)C(F)(F)C(F)F)cc1 | 91 | . | . | . | . | . | 92
Cc1cc(Br)ccc1NC(=O)CN(C)C(=O)C1CCN(c2ncnc3sc(C)c(C)c23)CC1 | . | . | . | . | . | . | /
Cc1c(Cl)cccc1NC(=S)NCCC(C)C | 64 | . | . | / | . | . | 67
SMILES | ATG4B inhibitor | Glyco luc inh | NSD2 inh | Pemphigus Ab inh | CaV13 ICDI inh | Vif imaging | PLA2 counter | others
CCOC(=O)/C=c1\s/c(=C(\C#N)C(=O)OCC)n(-c2ccccc2)c1=O | . | . | . | / | . | . | /
CCOC(=O)CCCn1nc(C)n2c(cc3sccc32)c1=O | . | . | . | . | / | / | /
CCCCN1C(=O)C2Cc3c([nH]c4ccccc34)CN2C1=S (stereo not drawn) | 45 | . | / | . | . | . | 80
CCOC(=O)c1c(C)oc(=O)c(CC)c1O | / | . | . | . | . | . | /
CC1=C(C(=O)Nc2cccc(C(=O)NCc3ccccc3C)c2)SCCO1 | 54 | . | . | . | . | . | 64
CC(C#N)Sc1ncnc2sc3c(c12)CCC3 (stereo not drawn) | 49 | . | / | . | / | . | .
CCOC(=O)c1cnc(-n2cc(C)cn2)nc1Nc1ccccc1OCC | . | . | . | . | . | . | /
COc1ccccc1NS(=O)(=O)c1cccc(NC(=O)Nc2cccc(Cl)c2)c1 | 44 | . | . | . | . | . | 59
CCCCN(C)c1c(C)nc2ccc(C(=O)NCCc3c[nH]c4ccccc34)cn12 | / | . | . | / | . | . | /
Cc1cc(C)c2[nH]c(=O)c(CN(CC3CCCO3)C(=O)c3cnccn3)cc2c1 (stereo not drawn) | . | . | / | . | . | . | /
COc1cccc(NC(=O)c2ccc3c(c2)OCO3)c1 | . | . | . | . | . | . | /
Nc1nn(-c2ccccc2)c(N)c1N=Nc1ccc2c(c1)OCO2 | 41 | . | . | . | . | / | . | ATG4B confirm=76
S=C(NCCc1ccccc1)NC1CC1 | . | . | . | . | . | . | /
NC(=O)Cc1ccc(Nc2nnc(-c3ccccc3)c3ccccc23)cc1 | 82 | . | . | . | . | . | 82
CCCn1nc([N+](=O)[O-])c(C(C#N)c2nc3ccccc3s2)c(Cl)c1=O (stereo not drawn) | 84 | . | 52 | . | . | / | 85
COc1cc(/C=C2\SC(=Nc3ccccc3)N(CCc3c[nH]c4ccccc34)C2=O)ccc1OC(C)C(=O)O (stereo not drawn) | 46 | . | . | . | . | . | . | ATG4B confirm=51
Cc1ccc(S(=O)(=O)Nc2ccccc2/C=N/c2nc3ccccc3n2C(C)C)cc1 | 55 | . | . | . | . | . | . | ATG4B confirm=57
Cc1ccc(C)c(S(=O)(=O)N2CCN(Cc3ccc(O)c4ncccc34)CC2)c1 | . | . | . | . | . | . | /
CCCCOc1ccc(C(=O)Nc2cc(C)c(OCC(=O)N3CCOCC3)c(C)c2)cc1 | . | . | . | . | . | . | /
CCOc1ccccc1-n1c(=S)sc2c(=O)n(-c3ccc(C)cc3)c(=S)[nH]c21 | . | . | / | . | . | . | /

Assay outcomes: PubChem, several laboratories
